# Results published in PubChem BioAssay (NCATS).
# Calls of active or inactive are those of the source. The call rests on the fitted dose curve; in most records, active means well fitted cell-killing curve with a large enough effect; inconclusive means small, poorly fitted or top-dose-only effect; inactive means flat fitted curve, though single readings scatter.
# Assay: Cell Viability - LYMP1-003 - Assay at 24 hr (AID 963);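 further: plate controls were DMSO only for no effect and tetraoctylammonium bromide positive control for full effect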
# Conditions: LYMP1-003 lymphoblastoid cell viability; series mostly up to 92.2 µM; viability change, negative = cytotoxic: at the top concentration
# From the text: NIH Chemical Genomics Center [NCGC]
# NIH Molecular Libraries Screening Centers Network [MLSCN]
# National Institutes of Environmental Health Sciences [NIEHS]
# National Toxicology Program [NTP]
# We have developed a 1536-well cell-based assay for quantitative high throughput screening (qHTS) against a number of cell lines to determine in vitro cytotoxicity of small molecules. This particular assay uses a human lymphoblastoid cell line (LYMP1-003) purchased from Coriell Institute for Medical Research.
# NCGC Assay Protocol Summary:
# The CellTiter-Glo luminescent cell viability assay (Promega) is a homogeneous method to measure the number of viable cells in culture. The end point readout of this assay is based on quantitation of intracellular ATP, an indicator of metabolic activity, using the luciferase reaction. Luciferase catalyzes the oxidation of beetle Luciferin to oxyluciferin and light in the presence of ATP. The luminescent signal is proportional to amount of ATP present.
# Using the CellTiter-Glo luminescent cell viability assay, the amount of cellular ATP was measured in the lymphoblastoid cell line with complete culture medium following compound treatment for 24 hours. The assay was performed in opaque white Kalypsys 1536-well plates. In the screen, tetraoctylammonium bromide was used as positive control. Library compounds were measured for their ability to cause acute toxicity in the cell line, as reflected by a decrease in intracellular ATP levels, in a concentration-dependent manner. […] AC50 values were determined from concentration-response data modeled with the standard Hill equation.
# qHTS protocol for CellTiter Glo lymphoblastoid cellular assay
# [Step] [Parameter] [Value] [Description]
# 1. Reagent; 5 uL; 2500 lymphoblastoid cells/well
# 2. Time; 5 hr; 37 C incubation
# 4. Controls; 23 nL; Tetraoctylammonium bromide 6.4pM to 92 uM
# 5. Time; 24 hr; 37 C incubation
# 6. Reagent; 5 uL; CellTiter Glo reagent
# 7. Time; 30 min; Room Temperature
# 8. Detection; Luminescence; Viewlux plate reader
# Keywords: cell viability, cytotoxicity, lymphoblastoid cell line, luminescence, NTPHTS, NTPHTS_NCGC, NIEHS, DSSTox, MLSMR, MLSCN, NIH Roadmap, qHTS, NCGC
row,SMILES,"viability change, negative = cytotoxic"
1,ClC=CCl,-1.97% (inactive)
2,c1ccc(NNc2ccccc2)cc1,-5.76% (inactive)
3,CC(C)[C@]12CC(=O)[C@H](C)[C@H]1C2,4.72% (inactive)
4,N#C/C(N)=C(/N)C#N,0.185% (inactive)
5,C=CCCC#N,1.78% (inactive)
6,CCCCCc1cc(O)cc(O)c1,-1.48% (inactive)
7,O=[N+]([O-])c1c(Cl)c(Cl)c(Cl)c(Cl)c1Cl,-4.68% (inactive)
8,C=CC=O,2.09% (inactive)
9,ClCCBr,-0.447% (inactive)
10,CC(C)(C)c1ccccc1O,0.779% (inactive)
11,CN(C)c1ccc(N=Nc2ccccc2)cc1,-7.69% (inactive)
12,O=P(OCCCl)(OCCCl)OCCCl,-1.21% (inactive)
13,Nc1cccc(Cl)c1,-8.09% (inactive)
14,CCCN(CCC)c1c([N+](=O)[O-])cc(C(F)(F)F)cc1[N+](=O)[O-],-2.84% (inactive)
15,Cc1ccc(N)c(C)c1,0.907% (inactive)
16,CCC(Cl)[N+](=O)[O-] (stereo not given),-1.52% (inactive)
17,N#C/C=C/C#N,2.89% (inactive)
18,CC(C)OC(=O)Cc1ccccc1,0.727% (inactive)
19,Cl/C=C/CCl,-4.16% (inactive)
20,CC(C)(COCC1CO1)COCC1CO1 (stereo not given),-2.44% (inactive)

row,SMILES,"viability change, negative = cytotoxic"
1,COc1cc(-c2ccc(N)c(OC)c2)ccc1N,-4.31% (inactive)
2,CC(C)(C)C(O)(CCc1ccc(Cl)cc1)Cn1cncn1 (stereo not given),-5.17% (inactive)
3,O=S(=O)(O)F,-0.459% (inactive)
4,CC(=O)NNc1ccccc1,-4.42% (inactive)
5,CCCCC(CC)COC(=O)c1ccc(C(=O)OCC(CC)CCCC)c(C(=O)OCC(CC)CCCC)c1 (stereo not given),-5.74% (inactive)
6,Cc1ccc(N=C=O)cc1N=C=O,-5.03% (inactive)
7,Cc1cc(-c2cc(C)c(N)c(C)c2)cc(C)c1N,0.382% (inactive)
8,Oc1ccc(Cl)c(Cl)c1,-0.415% (inactive)
9,Oc1cc(Cl)cc(Cl)c1,2.42% (inactive)
10,Nc1ccc(-c2ccccc2)cc1,-4.41% (inactive)
11,CC(C)CC(C)N (stereo not given),-1.14% (inactive)
12,COC(=O)c1ccccc1N,0.24% (inactive)
13,CC1CC(=O)O1 (stereo not given),1.58% (inactive)
14,Oc1cccc(Cl)c1,-2.45% (inactive)
15,O=Cc1ccc(Cl)cc1Cl,-3.82% (inactive)
16,BrCC(Br)C1CCC(Br)C(Br)C1 (stereo not given),0.0013% (inactive)
17,O=C(O)C(Cl)(Cl)Br,4.07% (inactive)
18,CC(Cl)CCl (stereo not given),-1.96% (inactive)
19,C(CCOCC1CO1)COCC1CO1 (stereo not given),-13.6% (inactive)
20,Nc1ccc([N+](=O)[O-])cc1[N+](=O)[O-],-1.03% (inactive)
